Assay results as given in PubChem BioAssay AID686978 (National Center for Advancing Translational Sciences (NCATS), 2013).
The whole screen tested about 420,000 compounds, of which about 64,000 (15%) were called active. Not shown: some 27% with an inconclusive outcome. Calls come from the whole dose curve; as a rule, active = well fitted inhibition curve with a large enough effect; inconclusive = small, poorly fitted or top-dose-only effect; inactive = flat fitted curve, though single readings scatter. The list is a sample of the results. Entries that show only a call come without a potency.
Potency is the fitted concentration of half-maximal effect.

Experiment: qHTS for Inhibitors of human tyrosyl-DNA phosphodiesterase 1 (TDP1): qHTS in cells in absence of CPT; note: nearly all actives have a fitted effect of over 55% in size
Conditions: DT40 Tdp1-/- hTDP1 cells, no CPT, ATP luminescence, 48 h; activity change, negative = growth inhibition: at 46.2 µM (top of the series)
Method in brief: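 Chicken DT40 Tdp1-/- cells complemented with human TDP1, screened without camptothecin (DMSO vehicle only), 400 cells/well. Compounds pin-transferred, cells incubated at 37 °C for at least 48 hr. Growth read as ATP-dependent luminescence (CellTiter-Glo, 30 min at RT).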
With `O=C(CCNC(=O)c1ccccc1Cl)NCc1ccco1` the Potency was “inactive”. In the case of `COc1ccc2oc(C)c(NC(C)=O)c2c1`, the Potency is reported as “inactive”. In the case of `CCCCNC(=O)CSc1nc2cc3c(cc2c(=O)n1CCCCCC(=O)NCc1ccc2c(c1)OCO2)OCO3`, the Potency is reported as “inactive”. In the case of `O=C1C(=O)N(c2ccccc2)C(c2ccccc2)C1c1ccccc1` (stereo not given), the Potency is reported as “inactive”. For `CN(C(=O)COC(=O)c1cc(=O)[nH]c2ccccc12)C1CCCCC1`, the Potency was “inactive”. For `CC(C)(CNC(=O)c1cc(=O)[nH]c2ccccc12)N1CCOCC1`, the Potency was “inactive”. For `CCn1c(SCC(=O)NC2CC2)nnc1-c1ccccn1`, the Potency was “inactive”. With `COc1cccc(-c2nc(CS(=O)(=O)CC(=O)NCCc3ccc(OC)c(OC)c3)c(C)o2)c1` the Potency was “inactive”. With `COC(=O)C1(C(=O)OC)C/C=C\CN(S(=O)(=O)c2ccccc2[N+](=O)[O-])CCC1` the Potency was 16.4 µM (active). In the case of `COc1ccc(Cl)cc1N(CC(=O)N1CCCCC1)S(C)(=O)=O`, the Potency is reported as “inactive”. In the case of `CCOc1ccc(CCN2C(=O)C(=O)N([C@@H](CC(C)C)CN3CCC[C@H]3CN3C(=O)C(=O)NC[C@@H]3Cc3ccccc3)C[C@@H]2CC(C)C)cc1`, the Potency is reported as “inactive”. For `CCOCCCNC(=O)C(NC(=O)CNC(=O)c1ccccc1)c1ccc(C)cc1` (stereo not given), the Potency was “inactive”. With `O=C1NC[C@H](CCCCN2C[C@H](Cc3ccc(O)cc3)N(CC3CCCCC3)C(=O)C2=O)N(CCc2ccccc2)C1=O` the Potency was “inactive”. For `Cc1cccc(C(=O)N2CCc3c([nH]c4ccccc34)C2CC(C)C)n1` (stereo not given), the Potency was “inactive”. With `O=C(Nc1cccc(-c2nc3ncccc3o2)c1)c1ccco1` the Potency was “inactive”. With `O=C(NC(=S)NC1CCCCC1)c1ccc(Cl)cc1` the Potency was “inactive”. For `Cc1cccc(OC(=O)c2sc3ncn(C)c(=O)c3c2C)c1`, the Potency was “inactive”. In the case of `O=C(C[C@@H]1C/C=C\CCC(=O)OC[C@@H]2CCCN2C1=O)NCCO`, the Potency is reported as “inactive”. In the case of `Brc1ccc(-c2nnc(-c3ccccc3)o2)o1`, the Potency is reported as “inactive”. In the case of `CCOC(=O)/C=C/C(=O)OCC(=O)NC(c1ccccc1)c1ccccc1`, the Potency is reported as 8.2 µM (active). For `Cc1ccc(S(=O)(=O)N2CCN(C(=O)Cc3sc(C)nc3-c3ccc(F)cc3)CC2)c(C)c1`, the Potency was 18.4 µM (active). For `CC(=O)Nc1cc(C(=O)N2CCc3c(Cl)cccc3C2)cc2ncn(CCc3ccccn3)c12`, the Potency was “inactive”. For `O=C(CCc1ccccc1)NNC(=O)COc1ccc(Cl)cc1`, the Potency was “inactive”. In the case of `CCCOc1ccc(/C=N/NC(=O)C2CC2)c(OCCC)c1`, the Potency is reported as “inactive”. With `COC(=O)C1(C)NC(c2ccc(F)cc2)C2C(=O)N(c3ccccc3)C(=O)C21` (stereo not given) the Potency was “inactive”. With `O=C(CN(c1cccc(Cl)c1)S(=O)(=O)c1ccccc1)NN=C1CCCC1` the Potency was “inactive”. For `C/C(=N\OC(=O)c1ccccc1)c1c(C)nc2cc(C)ccn12`, the Potency was “inactive”. For `CN(C)C(=O)c1nc2ccc(Cl)cn2c1CN1CCN(c2ncccn2)CC1`, the Potency was “inactive”. With `COc1ccc(CCn2c(NCCCN3CCOCC3)nc3c2c(=O)[nH]c(=O)n3C)cc1` the Potency was “inactive”. With `CCS(=O)(=O)N1CCCC(C(=O)NCc2ccc(C)cc2)C1` (stereo not given) the Potency was “inactive”.
